Compounds with a hit are over-represented: about 2.4% of the library has one in this group of screens.
TMEM16A act: activates or potentiates the mouse TMEM16A chloride channel; Q8BHY3; HEK293 TMEM16A/YFP-H148Q/I152L, iodide quench fluorescence; hits give low values; B-score at 10 µM; 0.3% of 340,000 active; AID 623877;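 active means fluorescence-ratio B-score plate-corrected deviation score at least 3 library SD below zero, with starting fluorescence score within 5 deviations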;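 further: channel opened by trigger with iodide after compound preincubation; score built on the fluorescence ratio of max minus min over baseline; more negative score means more quench and so TMEM16A activation or potentiation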
TMEM16A inh: blocks the mouse calcium-activated chloride channel TMEM16A; HEK293 TMEM16A/YFP iodide influx fluorescence, ionomycin; normalized B-score (activity score, 25-100; higher = stronger inhibition) at 10 µM; 1.2% of 310,000 active; AID 588511;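 active means ratio plate-corrected score three or more library SD toward inhibition, starting fluorescence score within five deviations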;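 further: score derived from kinetic fluorescence span divided by baseline fluorescence per well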
TLR9-MyD88 inh: inhibitors of human TLR9-MyD88 binding | CHO BLA complementation TLR9-MyD88, CCF4 FRET ratio | 0.21% of 340,000 active | inhibition, % at 4.98 µM | AID 504734 | Q9NR96+Q99836;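 active means inhibition above the mean over all tested compounds plus 3 SD, cut at about 21% in these data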;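 further: 0% = DMSO only wells and 100% = clavulanate BLA inhibitor control wells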
TLR4-MyD88 BLA: inhibitors of human TLR4-MyD88 binding. HeLa CL3-4 TLR4/MyD88 BLA complementation, FRET ratio. inhibition, % at 8.4 µM. 0.18% of 200,000 active. AID 861; in the data active means inhibition above about 25%;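 further: 0% = vehicle and 100% = reference inhibitor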
m5-HT2A agonist: activates the mouse 5-HT2A serotonin receptor; CHO-K1 mHTR2A beta-arrestin complementation, luminescence; percent of 30 µM serotonin response; activation, % at 7.6 µM; 0.66% of 360,000 active;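 active means activation above a run cutoff, the mean activation of all tested compounds plus 3 SD, cut at about 14% in these data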;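 further: 0% = plate median of compound wells and 100% = 30 µM serotonin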
NOD2 RIPK2 PPI: NOD2-RIPK2 protein interaction inhibition; O43353; CHO BLA complementation NOD2-RIPK2, CCF4 ratio; inhibition, % at 4.98 µM; 0.38% of 360,000 active; AID 624267; in the data active means inhibition above about 21%;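 further: 0% = vehicle only and 100% = reference blocker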
Target sequence (O43353 whole entry, looked up): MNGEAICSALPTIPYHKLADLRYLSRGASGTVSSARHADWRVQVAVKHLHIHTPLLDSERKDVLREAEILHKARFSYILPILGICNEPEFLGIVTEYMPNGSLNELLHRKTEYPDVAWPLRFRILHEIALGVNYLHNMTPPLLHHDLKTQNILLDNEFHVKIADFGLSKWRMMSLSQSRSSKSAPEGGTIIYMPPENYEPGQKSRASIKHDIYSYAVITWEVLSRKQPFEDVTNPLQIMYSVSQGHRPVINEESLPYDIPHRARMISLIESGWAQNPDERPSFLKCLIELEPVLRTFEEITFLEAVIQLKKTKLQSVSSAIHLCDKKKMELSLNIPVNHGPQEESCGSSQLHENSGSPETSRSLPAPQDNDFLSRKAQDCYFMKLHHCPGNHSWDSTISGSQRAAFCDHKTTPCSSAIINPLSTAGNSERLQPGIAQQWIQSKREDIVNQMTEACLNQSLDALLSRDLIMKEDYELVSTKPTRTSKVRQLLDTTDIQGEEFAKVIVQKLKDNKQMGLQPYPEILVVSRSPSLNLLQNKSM
NOD2-RIPK2 conf: confirmation of human NOD2-RIPK2 interaction inhibitors; inhibition, % at 4.98 µM; 70% of 1,200 active; CHO cells, NOD2-RIPK2 BLA complementation, CCF4 FRET; shares compounds with NOD2 RIPK2 PPI; AID 624370;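 active means mean inhibition across replicates above a set limit taken from the earlier primary screen, cut at about 21% in these data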;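 further: 0% = DMSO-only wells and the high end = clavulanate BLA-blocked wells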
NOD2 BLA counter: counter-screen for NOD2-RIPK2 interaction inhibitors: BLA reporter; shares compounds with NOD2 RIPK2 PPI; CHO BLA reporter, CCF4 FRET ratio, counterscreen; inhibition, % at 4.98 µM; 57% of 1,200 active; AID 624371;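 active means mean inhibition above the low-control mean inhibition plus three low-control SD, cut at about 11% in these data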;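 further: 0% = DMSO only wells and 100% = clavulanate high control wells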
* marks the source's active call; other numbers are inactive results; i = inactive; . = no result shown.

SMILES	TMEM16A act	TMEM16A inh	TLR9-MyD88 inh	TLR4-MyD88 BLA	m5-HT2A agonist	NOD2 RIPK2 PPI	NOD2-RIPK2 conf	NOD2 BLA counter
O=C(CCc1ccccc1)Nc1ccccc1	i	i	-11	-4	5	35*	-2	-1
CCCCCNC(=O)C(c1ccncc1)n1c(=O)c(-c2cc3ccccc3[nH]2)nc2ccccc21 (configuration not stated)	.	.	.	.	-1	50*	51*	69*
CN1CCN(c2ccc(S(=O)(=O)N3CCCCC3)cc2NC(=O)/C=C/c2ccc(Cl)c([N+](=O)[O-])c2)CC1	i	i	8	.	-4	22*	30*	-10
O=c1c(O)c(-c2cccs2)oc2ccc(Cl)cc12	i	i	21*	14	-10	45*	45*	52*
O=C(Cn1ncc(Cl)c(Cl)c1=O)NC(=O)NC1CCCCC1	i	.	6	.	-3	28*	47*	8
CC(O)CNC(=O)Cc1cc(=O)[nH]c(=O)[nH]1 (configuration not stated)	i	i	-2	.	1	-4	.	.
COC(=O)c1cc2c(cc1NC(=O)CSCCc1ccccn1)OCO2	i	i	-3	-6	1	25*	4	-1
COc1cccc(NC(=O)CN(C)C(=O)CNC(=O)c2ccc(C)s2)c1	i	.	1	.	2	-12	.	.
CN1CCN(Cc2c(O)c(Cl)cc3c(-c4ccccc4)cc(=O)oc23)CC1	i	i	5	5	7	21*	21*	24*
O=S(=O)([N-]c1nc2ccccc2nc1-[n+]1ccccc1)c1ccccc1	i	i	-3	-5	1	-4	.	.
O=[N+]([O-])c1ccc(-c2cnc(SC(c3ccccc3)c3ccccc3)[nH]2)cc1	i	i	14	9	-5	44*	19	26*
CCCOc1ccc(NC(=O)C2CC(=O)N/C(=N/N=C(C)/C=C/c3ccc(N(C)C)cc3)S2)cc1 (configuration not stated)	i	i	10	13	2	22*	19	26*
O=C(Nc1ccc(F)cc1)c1ccc(CSc2ccccc2)o1	i	i	-4	11	-3	-7	.	.
COc1cccc(N2CCN(C3CC(=O)N(c4ccc(Cl)c(Cl)c4)C3=O)CC2)c1 (configuration not stated)	i	i	1	3	-2	4	.	.
COC(=O)C1CCN(C(=O)CN2C(=O)NC3(CCC(C)CC3)C2=O)CC1 (configuration not stated)	i	.	-11	.	2	-9	.	.
COc1cccc(N2CCN(c3ncnc4c3[nH]c3ccc(F)cc34)CC2C)c1 (configuration not stated)	i	100*	3	6	32*	28*	15	0
CC(=O)c1ccc(OCc2c(-c3ccccc3)nnn2CC(=O)NS(=O)(=O)c2ccccc2C)cc1	.	.	.	.	-7	-6	.	.
O=c1[nH]c2cc3c(cc2cc1CN(CCCO)Cc1nnnn1Cc1ccc(F)cc1)OCO3	i	i	8	3	-8	26*	-3	2
Cc1ccc(C2C=C(c3ccccc3OC(F)F)Nc3ncnn32)cc1 (configuration not stated)	i	i	16	17	-2	30*	27*	31*
COc1ccc(CNc2ccc(-c3ccccc3OC)nn2)cc1	i	i	1	-7	1	-8	.	.
CCOC(=O)c1ccc(OCCOc2cccc(C)c2)cc1	i	i	-1	.	-1	-4	.	.
O=C(NCc1cccnc1)c1nn2cccnc2c1Cl	i	i	5	-11	-1	-17	.	.
CC1=NNC(=O)/C1=C\c1cn(-c2ccccc2)nc1-c1ccccc1	i	i	3	7	4	54*	60*	5
CCN(CC)S(=O)(=O)c1cc(NC(=O)Cn2ncc(Cl)c(Cl)c2=O)ccc1C	i	i	19	.	3	22*	35*	9
Cc1cccc(C)c1NC(=O)C(CCc1ccccc1)n1c(=O)c(-c2cc3ccccc3[nH]2)nc2ccccc21 (configuration not stated)	.	.	.	.	-1	45*	41*	67*
SMILES	TMEM16A act	TMEM16A inh	TLR9-MyD88 inh	TLR4-MyD88 BLA	m5-HT2A agonist	NOD2 RIPK2 PPI	NOD2-RIPK2 conf	NOD2 BLA counter
COc1ccc(CN2CCn3ncc(C(=O)Nc4ccccc4)c3C2=O)cc1	i	i	-1	-4	1	22*	-7	-3
CNC(=O)c1nnsc1S(=O)(=O)c1ccc(Cl)cc1	i	.	41*	13	-3	85*	80*	9
Cc1ccc(-c2nc3cc(C)c(Br)c(C)n3c2Cc2cccc(F)c2)cc1	.	.	.	.	-9	-18	.	.
Cc1nc([N+](=O)[O-])c(Br)n1Cc1ccc(Cl)c(Cl)c1	i	.	8	13	-4	23*	43*	-4
CCCCNC(=O)c1cccc2c(=O)c(C)c(-c3ccccc3)oc12	i	i	-7	-8	0	-5	.	.
FC(F)(F)c1ccccc1Cc1c(-c2cccc(Cl)c2)nc2c3ccccc3ccn12	.	.	.	.	6	9	.	.
N#CC1=C(N)Oc2cc(N)ccc2C1c1ccccc1Cl (configuration not stated)	i	i	-4	.	3	28*	-2	-1
CC(=O)Nc1ccc(SCCN2CC[C@@H](C)CCC2=O)cc1	i	.	-14	.	7	-2	.	.
CCc1nnc(NS(=O)(=O)c2ccc(N=Cc3c(C)[nH]n(-c4ccc(Cl)cc4)c3=O)cc2)s1	i	i	3	-4	8	-13	.	.
CC(=O)Oc1ccc2cc(-c3cccnc3)c(=O)oc2c1	i	.	9	.	3	31*	30*	45*
COC(=O)CCNC(=O)c1ccc2nc(Cc3ccc(OC)c(OC)c3)oc2c1	i	i	9	.	-5	22*	-3	0
O=C(c1ccccc1)N1CCN(S(=O)(=O)c2ccccc2)CC1	i	i	-9	.	-7	31*	-7	-3
O=C(O)c1cc2c([nH]c1=O)CCCC2	i	i	-3	0	-2	5	.	.
CNc1c2cccc(C)c2nc2c(C(=O)NCCN(C)C)cccc12	i	.	7	.	1	41*	58*	29*
CC(C)(C)C(=O)Nc1ccccc1C(=O)NCCCn1ccnc1	i	i	0	-2	3	1	.	.
